Growth data for eight compounds are collected here from PubChem BioAssay (NCI).

The panel holds about 83,000 compounds, 20% with a hit somewhere; the sample as a whole holds those more often.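 Each cell line was grown in a 96-well plate and treated with one concentration of compound for 48 hours. Values below 10 were considered active.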 Values without a mark were called inactive. Active and inactive are the calls of the source.

Assay in all cases: NCI-60 one-dose screen, 48 h (100 = growth as untreated, 0 = no growth, -100 = all killed)
What all share (conditions): 10 µM unless noted

Assay [1] deals with SK-MEL-2 melanoma.
For assay [2], the system named is EKVX NSCLC.
Assay [3] concerns SN12C renal.
Assay [4] has as its system UO-31 renal.
Assay [5] relates to TK-10 renal.
Assay [6] relates to ACHN renal.
Assay [7] deals with CAKI-1 renal.
Assay [8] concerns A498 renal.
The test system of assay [9] is MOLT-4 leukemia.
Assay [10] has as its system SR leukemia.
Assay [11] concerns OVCAR-8 ovarian.
Assay [12] has as its system OVCAR-5 ovarian.
Assay [13] concerns OVCAR-4 ovarian.
The subject of assay [14] is SK-OV-3 ovarian.
For assay [15], the system named is IGROV1 ovarian.
Assay [16] deals with OVCAR-3 ovarian.
The subject of assay [17] is HS 578T breast.
In assay [18] the test system is NCI/ADR-RES ovarian.
Assay [19] has as its system CCRF-CEM leukemia.
Assay [20] has as its system RPMI-8226 leukemia.

For `Oc1ccc(Cl)c(Nc2ncnc3c2cnn3CC(Cl)c2ccc(Br)cc2)c1` (configuration not stated), the growth is 84.8% in assay [1]; 55.4% in assay [2]; 43.9% in assay [3]; 21.3% in [4]; 47.1% in assay [5]; 8.02% (active) in assay [6]. Besides, the growth in assay [7] was 18.3%; in assay [8], 98.9%; in assay [9], 34.7%; in [10], 55.3%; in [11] it was 54.9%; in assay [12] it was 49.6%. Moreover, the growth was 57.8% in assay [13]; 49.2% in assay [14]; -2.62% (active) in [15]; 32.3% in [16]; -17.7% (active) in assay [17]; 48% in assay [18].
`O=c1c(-c2nc(-c3ccccc3)c(-c3ccccc3)[nH]2)coc2ccc(F)cc12`: the growth in assay [1] was 62.9%; in assay [2], 25.7%; in assay [3] it was 68.9%; in assay [4], 40.4%; in assay [5], 94.3%; in [6] it was 51%. Further, the growth in assay [8] is 109%; in assay [19], 49%; in [9] it was 23.6%; in assay [10] it was 63.5%; in [20], 32.1%; in assay [11], 82.6%. Besides, the growth in assay [12] was 96.1%; in assay [13], 47.3%; in assay [14], 68.2%; in assay [15], 62.8%; in assay [16], 33.3%; in [17], 71.6%. Further, in [18], the growth is 51.4%.
For `O=C1CCC(N2C(=O)c3cccc(NCCOCCOCCOCCC(=O)NCCCC(=O)NC(c4ccc5c(c4)OCO5)c4cc(Cl)c5cccnc5c4O)c3C2=O)C(=O)C1` (configuration not stated), the growth in [1] is -5.74% (active); in assay [2], 38.1%; in assay [3], 26.9%; in assay [4] it was 64.5%; in assay [5] it was 95.2%; in assay [6] it was 89.3%. The growth in assay [7] was 69.8%; in assay [8], 104%; in assay [9], 8.18% (active); in assay [10] it was 5.36% (active); in assay [20], 16.1%; in assay [11], 32.7%. Besides, the growth in assay [12] is 63.8%; in assay [13], 60.2%; in assay [14] it was 51.1%; in [15], 15.8%; in assay [17], 64.6%; in [18] it was 92.4%.
Take `Clc1ccc2c(NCCNC34CC5CC(CC(C5)C3)C4)ccnc2c1`: the growth was -88% (active) in assay [1]; -67.5% (active) in assay [2]; -74.5% (active) in assay [3]; -98.6% (active) in assay [4]; -94.7% (active) in assay [5]; -95.8% (active) in assay [6]. The growth is -94.2% (active) in assay [8]; 4.53% (active) in assay [19]; -23.1% (active) in assay [9]; -35.2% (active) in assay [10]; 0.134% (active) in assay [20]; -63.4% (active) in assay [11]. The growth was -37.1% (active) in assay [12]; -57.3% (active) in assay [13]; -83.1% (active) in assay [14]; -55.6% (active) in assay [15]; -52.4% (active) in assay [16]; -45.4% (active) in assay [17].
`O=C(Nc1ccc(F)cc1)Nc1nc2ccc([N+](=O)[O-])cc2s1`: the growth in assay [1] was -44.6% (active); in assay [2], 1.79% (active); in assay [3], -0.399% (active); in assay [4], 4.33% (active); in assay [5], 6.73% (active); in assay [6], 2.52% (active). In addition, the growth in assay [7] was -12.5% (active); in assay [8], -15% (active); in [9], 14.6%; in assay [10], 12.9%; in [20] it was -23.5% (active); in [11], 11.4%. Besides, the growth was 24% in [12]; -5.21% (active) in assay [14]; 27.1% in [15]; 22.6% in assay [16]; -8.39% (active) in assay [17]; 6.37% (active) in assay [18].
As for `O=C(Nc1nc2ccc([N+](=O)[O-])cc2s1)Nc1ccccc1F`, the growth in [1] is 6.45% (active); in [2], 5.56% (active); in [3], 2.55% (active); in [4] it was 6.12% (active); in assay [5], 17.9%; in assay [6] it was 1.6% (active). The growth was -18.3% (active) in [8]; 15.5% in [19]; 15.7% in assay [9]; 15.1% in [10]; -19.2% (active) in assay [20]; 15.1% in assay [11]. In addition, the growth in assay [12] is 15.5%; in assay [13] it was 16.6%; in assay [14] it was -14.2% (active); in assay [15] it was 21.7%; in assay [16], 24.6%; in [17] it was 0.171% (active). In addition, the growth in [18] was 7.3% (active).
In the case of `O=C(CSc1nnc(-c2ccc(-c3nc4ccccc4[nH]3)cc2)o1)Nc1ccc(Cl)cc1`, the growth is 70.6% in assay [1]; 16.2% in assay [2]; 19.6% in assay [3]; 57.8% in [4]; 59.5% in [5]; -86.8% (active) in assay [6]. The growth was 132% in assay [8]; 32.5% in [19]; 6.05% (active) in assay [9]; 2.31% (active) in assay [10]; 7.96% (active) in [20]; -18% (active) in assay [11]. Besides, the growth is 47.1% in assay [12]; 45.1% in assay [13]; 83.1% in [14]; 44.4% in assay [15]; 20.8% in assay [16]; 63.1% in [17]. For the same compound, the growth in [18] was 30%.
For `CCOC(=O)/C(F)=C/C1CC1CCc1ccc(OCC)cc1` (configuration not stated), the growth in assay [1] was 102%; in assay [2] it was 47.7%; in assay [3], 44.9%; in assay [4], 73.8%; in assay [5], 98.2%; in assay [6], 75.1%. In addition, the growth is 86.1% in assay [7]; 102% in assay [8]; 98.4% in [9]; 78.6% in assay [10]; 101% in [11]; 108% in assay [12]. Moreover, the growth in [13] was 94.8%; in assay [14], 75.3%; in assay [15] it was 92.5%; in assay [16] it was 103%; in assay [17], 94.5%; in assay [18], 101%.
